Assay results from PubChem BioAssay AID1851 (National Center for Advancing Translational Sciences (NCATS), 2009).
Screen size: about 16,000 compounds; about 5,800 (36%) were called active. Not shown: some 23% with an inconclusive outcome. The list shows a part of the results. Unmarked numbers belong to inactive results. The call rests on the fitted dose curve; in most records, active means well fitted curve in the direction sought with a large enough effect; inconclusive means small, poorly fitted or top-dose-only effect, or effect the other way; inactive means no such curve, though single readings can be large or run the other way.

These compounds were tested against Cytochrome P450 2C19 (Homo sapiens) (UniProt P33261) (assay: Cytochrome panel assay with activity outcomes). Details: recombinant CYP, pro-luciferin dealkylation, luminescence, p450-cyp2c19; series mostly up to 57.1 µM; activity, negative = inhibition: at the top concentration.
Chain of Cytochrome P450 2C19 (Homo sapiens) (P33261 whole entry, looked up): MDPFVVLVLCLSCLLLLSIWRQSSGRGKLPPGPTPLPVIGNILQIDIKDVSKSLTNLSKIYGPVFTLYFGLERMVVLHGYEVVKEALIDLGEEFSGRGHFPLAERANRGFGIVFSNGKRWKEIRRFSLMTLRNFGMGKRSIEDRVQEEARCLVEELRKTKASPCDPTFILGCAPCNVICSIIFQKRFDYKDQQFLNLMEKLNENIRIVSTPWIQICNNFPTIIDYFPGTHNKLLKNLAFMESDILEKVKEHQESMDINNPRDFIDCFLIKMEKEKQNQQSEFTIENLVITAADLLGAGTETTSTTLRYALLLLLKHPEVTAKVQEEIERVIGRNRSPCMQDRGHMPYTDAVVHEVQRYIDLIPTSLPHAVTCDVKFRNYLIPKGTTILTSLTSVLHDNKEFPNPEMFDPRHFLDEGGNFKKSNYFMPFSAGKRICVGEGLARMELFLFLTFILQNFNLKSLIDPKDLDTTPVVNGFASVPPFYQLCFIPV
On the % scale 0 is the no-effect control and ±100 the full control effect.

Compound	activity, negative = inhibition	AC50
c1ccc2sc(SCCSc3nc4ccccc4s3)nc2c1	6.86% [at 11.4 µM]	
O=c1cnc2cnc(Oc3ccccc3)nc2n1Cc1cccs1		1260 nM (active)
COc1cccc(-c2cncnc2NCc2cccs2)c1		631 nM (active)
N=C(N)SCCc1ccc(OCc2ccc([N+](=O)[O-])cc2)cc1	-11.6%	
Clc1ncccc1-c1nc2ccccc2n1Cc1ccccc1		28200 nM (active)
COc1cccc(-c2cc(C(F)(F)F)nc(N3CCN(c4ccccc4)CC3)n2)c1		8910 nM (active)
O=[N+]([O-])c1cccc(-c2nc(-c3ccncc3)no2)c1		891 nM (active)
C[C@H](NC(=O)c1ccc(Cl)c(Cl)c1)c1ccc(-c2ccccc2)cc1		1260 nM (active)
O=c1cnc2cnc(Nc3ccccc3)nc2n1CCc1ccccc1		2000 nM (active)
CC1(C)O[C@H]2[C@@H](c3[nH]nc4c(=O)[nH]c(=O)[nH]c34)OC[C@H]2O1	9.71% [at 11.4 µM]	
COc1ccc(CN2CN(c3ccc(Cl)cc3)C(=O)N(n3cnnc3)C2)cc1	-16.1%	
C/C(CCN1CCc2nc(-c3ccccc3)c(-c3ccccc3)cc2C1)=N\OC[C@@H](O)[C@@H]1O[C@@H]2OC(C)(C)O[C@@H]2[C@H]1O	3.78% [at 11.4 µM]	
CS(=O)(=O)N1CCC2(CCN(c3ccccc3)CC2)CC1	29.9%	
CSCC[C@H](NC(=O)c1nn(C)c(=O)c2ccccc12)c1nc2ccccc2[nH]1		14100 nM (active)
CCN1C(=O)[C@H]2[C@H]3[C@H](O)[C@H](O)C/C(=N/OC[C@@H](O)[C@H]4O[C@H]5OC(C)(C)O[C@H]5[C@@H]4O)[C@@H]3CC[C@@H]2C1=O	15% [at 11.4 µM]	
CN(C)c1ncc2nc(-c3ccc(F)cc3)c(=O)n(C[C@H]3CCCO3)c2n1	-21.9%	
O=C(NCc1n[nH]c(=S)n1-c1cccc(Cl)c1)c1ccc(S(=O)(=O)N2CCCC2)cc1	-8.01%	
COc1ccc(O[C@H]2C=C[C@@H](c3ccccc3)O[C@H]2CO/N=C\C[C@@H]2C=C[C@H](OC(C)=O)[C@H](COC(C)=O)O2)cc1		794 nM (active)
CCc1ccc(OCC(=O)NNC(=O)CSc2ncnc3sc(C)c(C)c23)cc1		11200 nM (active)
Cc1cccc(NC(=O)C2(c3ccc([N+](=O)[O-])cc3)CCCC2)c1		891 nM (active)
O=C(Nc1ccccc1-c1nc2ccccc2[nH]1)c1ccc(S(=O)(=O)N2CCCCC2)cc1		2510 nM (active)
O=C(CSc1nccn1-c1ccccc1)c1ccc(Cl)cc1		447 nM (active)
Cc1noc(C)c1C(=O)N1CCC2(CCCN(Cc3ccc(C#N)cc3)C2)CC1	-20.6%	
Fc1ccc(-c2[nH]ncc2-c2nnnn2-c2ccccc2)c(F)c1		631 nM (active)
COc1ccc(CNc2ncnc3ccc(-c4cccc(C#N)c4)cc23)c(OC)c1	-35.9%	
O=C(CSc1nc2ccccc2[nH]1)Nc1c(F)cccc1F		8910 nM (active)
CCC(Sc1nc2cc3c(cc2c(=O)n1Cc1ccco1)OCO3)C(=O)Nc1ccccc1OC (centres undefined)		2510 nM (active)
CN(C)CCCN1CCC2(CCC(C(C)(C)C)CC2)CC1	40.8% [at 11.4 µM]	
CCOC(=O)C1(N(CC)CC)Sc2cc(C)ccc2NC1=O (centres undefined)		89.1 nM (active)
